From PubChem BioAssay (Tox21)
Values without a mark were called inactive. Records with an inconclusive call do not appear. Entries that show only a call come without a potency. The source made the active and inactive calls. Unless noted, calls follow the shape of the full dose curve.

Legend:
[1] = Nuclear factor erythroid 2-related factor 2/antioxidant responsive element (Nrf2/ARE) small molecule agonists: qHTS cell viability counter screen in human keratinocytes (AID 1919968; active = well fitted curve in the direction sought with a large enough effect in the repeat runs; an effect the other way counts as inactive or inconclusive; also: nearly all actives have a fitted effect of over 55% in size)
In short: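 KeratinoSens HaCaT cells, 1,500/well, preincubated 5 h, then exposed to compounds in DMSO for 23 h at 37 C/5% CO2. Viability read as CellTiter-Fluor fluorescence after 1 h, in the same wells as the ARE-luciferase read.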

[2] = Nuclear factor erythroid 2-related factor 2/antioxidant responsive element (Nrf2/ARE) small molecule agonists: luciferase reporter gene qHTS assay in human keratinocytes (AID 1919969); also: nearly all actives have a fitted effect of over 35% in size; also: potency is read from the fitted curve at half-maximal effect
[3] = target: Gonadotropin-releasing hormone receptor (Homo sapiens) (UniProt P30968); test: Human gonadotropin-releasing hormone receptor (GnRHR) small molecule agonists, calcium flux assay in GnRHR-HEK293 cells (AID 1920063); also: nearly all actives have a fitted effect of over 35% in size
In short: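 HEK293 cells stably expressing human GnRHR were dye-loaded for 1 h at 37 C. Compound was added in agonist mode and fluorescence (Ex/Em 480/540) recorded kinetically for 3 min. Fifteen concentrations, triplicates.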

[4] = target: KiSS-1 receptor (Homo sapiens) (UniProt Q969F8); test: Human kisspeptin (KISS1R) small molecule agonists, calcium flux assay in KISS1R-HEK293 cells (AID 1920064; active = well fitted curve in the direction sought with a large enough effect in the repeat runs; an effect the other way counts as inactive or inconclusive)
In short: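 HEK293 cells stably expressing human KISS1R were loaded with calcium dye for 1 h at 37 C, then given compound; fluorescence (Ex/Em 480/540) was read kinetically for 3 min. Fifteen concentrations, triplicate.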

[5] = G protein-coupled receptor (GPCR) small molecule agonists, calcium flux assay: HEK293 wild type cell line counter screen (AID 1920065)
In short: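 Wild-type HEK293 cells plated 18 h, loaded with calcium dye 1 h at 37 C, then compounds added in agonist mode (ATP as positive control). Kinetic fluorescence Ex/Em 480/540 recorded 3 min at 1 sec intervals; 15 concentrations, triplicate.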

[6] = p53 small molecule agonists, cell-based qHTS assay with human liver microsomes (AID 1963577)
In short: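 Compounds act here after metabolic activation: human liver microsomes and NADPH, both at 0.5 mg/mL final, were co-added to p53RE-bla cells. Incubation ran 16 h at 37 C, followed by LiveBLAzer detection.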

[7] = p53 small molecule agonists, cell-based qHTS assay with rat liver microsomes (AID 1963578)
In short: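 Read-out is beta-lactamase reporter fluorescence (LiveBLAzer, 2 h, room temperature, dark) in p53RE-bla cells treated 16 h at 37 C with compound, rat liver microsomes and NADPH, both 0.5 mg/mL final.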

[8] = p53 small molecule agonists, cell-based qHTS assay with human liver microsomes: qHTS cell viability counter screen (AID 1963579); also: nearly all actives have a fitted effect of over 45% in size
In short: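 Cells carrying the p53 response-element beta-lactamase reporter are treated for 16 h at 37 C with test compounds in the presence of human liver microsomes and NADPH (both 0.5 mg/mL final); ATP-based CellTiter-Glo luminescence then reports viability.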

[9] = p53 small molecule agonists, cell-based qHTS assay with rat liver microsomes: qHTS cell viability counter screen (AID 1963580); also: nearly all actives have a fitted effect of over 45% in size
In short: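 Intracellular ATP, by CellTiter-Glo luminescence, defines viability. HCT-116 p53RE-bla cells, 4,000 per well, were compound-treated in the presence of rat liver microsomes and NADPH for 16 h at 37 C.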

[10] = p53 small molecule agonists, cell-based qHTS assay: qHTS cell viability counter screen (AID 1963581); also: nearly all actives have a fitted effect of over 45% in size; also: potency is read from the fitted curve at half-maximal effect
In short: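 p53RE-bla HCT-116 cells, compounds added 5 h after plating and incubated 16 h at 37 C. Cytotoxicity measured in the same wells as intracellular ATP by CellTiter-Glo luminescence after 30 min at room temperature.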

[11] = p53 small molecule agonists, cell-based qHTS assay (AID 1963582; active = well fitted activation curve with a large enough effect in the signal ratio in the repeat runs, not every such curve was filed as active; the % refers to the signal ratio)
In short: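 p53RE-bla reporter cells, compounds added in DMSO after 5 h plating, incubated 16 h at 37 C. Beta-lactamase read via 2 h room-temperature LiveBLAzer B/G FRET substrate, fluorescence intensity.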

[12] = target: 5-hydroxytryptamine receptor 2A (Homo sapiens) (UniProt P28223); test: 5-hydroxytryptamine receptor 2A (HTR2A) small molecule antagonists, cell-based qHTS assay (AID 1963586); also: nearly all actives have a fitted effect of over 45% in size
In short: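 Antagonist-mode intracellular calcium assay: DOI (4 nM) added after 5 min compound pre-incubation at room temperature to dye-loaded HTR2A-CHO cells. Fluorescence followed for 3 min, sampled every second.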

[13] = target: 5-hydroxytryptamine receptor 2A (Homo sapiens) (UniProt P28223); test: 5-hydroxytryptamine receptor 2A (HTR2A) small molecule agonists, cell-based qHTS assay (AID 1963587); also: nearly all actives have a fitted effect of over 30% in size
In short: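 Kinetic calcium-flux fluorescence (2 min, 1 sec intervals) after compound addition in agonist mode. HTR2A-CHO cells were cultured 18 h, then dye-loaded 1 h at 37 C.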

[14] = target: Muscarinic acetylcholine receptor M1 (Homo sapiens) (UniProt P11229); test: Cholinergic receptor muscarinic 1 (CHRM1) small molecule antagonists, cell-based qHTS assay (AID 1963588); also: nearly all actives have a fitted effect of over 40% in size; also: potency is read from the fitted curve at half-maximal effect
In short: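 CHRM1-CHO calcium-flux assay, antagonist mode. Cells were seeded 18 h, dye-loaded 1 h at 37 C and given compound for 5 min at RT, then acetylcholine was added at 50nM. FDSS fluorescence was read 3 min; 15 concentrations, three runs.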

[15] = target: Muscarinic acetylcholine receptor M1 (Homo sapiens) (UniProt P11229); test: Cholinergic receptor muscarinic 1 (CHRM1) small molecule agonists, cell-based qHTS assay (AID 1963589); also: nearly all actives have a fitted effect of over 35% in size
In short: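 CHO cells stably expressing human CHRM1 were loaded with calcium dye for 1 h at 37 C, then compound was added in agonist mode. Intracellular calcium fluorescence was followed kinetically at 1 s intervals. Fifteen concentrations were tested in three independent runs.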

[16] = cAMP Responsive Elements (CRE) small molecule agonists, cell-based qHTS assay (AID 1963590)
In short: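 CRE-bla HEK 293T cells, 2,000/well in DMEM with 10% dialyzed FBS and 25 mM HEPES, pre-incubated 18 h at 37 C, then exposed to compound 3 h at 37 C. Beta-lactamase reporter read with LiveBLAzer B/G FRET substrate after 2 h at room temperature.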

[17] = cAMP Responsive Elements (CRE) small molecule antagonists, cell-based qHTS assay (AID 1963591; active = well fitted inhibition curve with a large enough effect in the signal ratio in the repeat runs, not every such curve was filed as active; the % refers to the signal ratio; also: potency is read from the fitted curve at half-maximal effect)
In short: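 CRE-bla HEK293T cells plated 18 h, then given compound plus NKH477 at 0.25 uM final for 3 h at 37C. Beta-lactamase reporter read with LiveBLAzer B/G FRET substrate after 2 h at room temperature.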

[18] = target: Beta-2 adrenergic receptor (Homo sapiens) (UniProt P07550); test: Adrenergic beta2 receptor (ADRB2) small molecule antagonists, cell-based qHTS assay (AID 1963592); also: series mostly up to about 92 µM; nearly all actives have a fitted effect of over 50% in size
In short: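 Cells (CHO, stable ADRB2 overexpression) incubated 18-20hr at 37C; compounds added from DMSO; agonist mix (1nM isoproterenol, 100uM IBMX, 25uM Ro-20-1724) added; 0.5hr RT; d2-cAMP and anti-cAMP-cryptate added; 1hr RT; 665/615 nm read.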

[19] = target: D(2) dopamine receptor (Homo sapiens) (UniProt P14416); test: Dopamine D2 receptor (DRD2) small molecule agonists, cell-based qHTS assay (AID 1963594); also: nearly all actives have a fitted effect of over 35% in size
In short: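 cAMP accumulation in DRD2-HEK293 cells measured by HTRF after 1 h detection; compounds added 10 min before NKH477 (200nM […]) forskolin-analogue stimulation, 30 min at room temperature, with Ro20-1724 present at 0.1 mM final.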

[20] = target: D(2) dopamine receptor (Homo sapiens) (UniProt P14416); test: Dopamine D2 receptor (DRD2) small molecule antagonists, cell-based qHTS assay (AID 1963595; active = well fitted inhibition curve with a large enough effect in the signal ratio in the repeat runs, with a control signal flat; the % refers to the signal ratio)
In short: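 HEK293 cells stably expressing DRD2 were preincubated with 0.1 mM Ro20-1724, then with compound for 10 min at room temperature. Cells were stimulated with 200 nM NKH477 plus 12 nM quinpirole for 30 min, and cAMP was read by HTRF.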

Sequence of 5-hydroxytryptamine receptor 2A (Homo sapiens) (P28223 whole entry, looked up): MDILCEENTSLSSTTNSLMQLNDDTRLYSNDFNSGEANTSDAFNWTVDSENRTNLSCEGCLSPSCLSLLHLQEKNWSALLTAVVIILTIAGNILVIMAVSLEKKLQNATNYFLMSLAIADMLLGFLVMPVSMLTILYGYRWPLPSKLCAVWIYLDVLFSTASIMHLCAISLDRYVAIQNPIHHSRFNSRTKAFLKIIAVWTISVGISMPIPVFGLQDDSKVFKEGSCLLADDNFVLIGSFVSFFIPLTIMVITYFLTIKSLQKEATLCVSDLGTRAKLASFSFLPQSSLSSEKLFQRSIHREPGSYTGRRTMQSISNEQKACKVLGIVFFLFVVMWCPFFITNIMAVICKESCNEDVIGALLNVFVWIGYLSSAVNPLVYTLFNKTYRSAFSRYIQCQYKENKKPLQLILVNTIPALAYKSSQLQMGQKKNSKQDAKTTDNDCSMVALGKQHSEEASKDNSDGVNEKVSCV
Sequence of D(2) dopamine receptor (Homo sapiens) (P14416 whole entry, looked up): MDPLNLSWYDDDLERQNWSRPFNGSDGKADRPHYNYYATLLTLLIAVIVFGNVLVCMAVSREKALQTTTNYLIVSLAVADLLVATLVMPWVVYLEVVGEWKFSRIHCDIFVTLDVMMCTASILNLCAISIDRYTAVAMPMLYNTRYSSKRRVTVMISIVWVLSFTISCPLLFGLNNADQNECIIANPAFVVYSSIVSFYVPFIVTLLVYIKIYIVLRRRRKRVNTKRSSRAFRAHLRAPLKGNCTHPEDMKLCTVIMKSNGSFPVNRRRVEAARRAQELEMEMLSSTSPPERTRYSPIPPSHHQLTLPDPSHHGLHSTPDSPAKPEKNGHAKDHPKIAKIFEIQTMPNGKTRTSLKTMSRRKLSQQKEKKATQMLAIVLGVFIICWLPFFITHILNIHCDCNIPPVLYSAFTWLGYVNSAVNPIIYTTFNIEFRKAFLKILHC
Sequence of Gonadotropin-releasing hormone receptor (Homo sapiens) (P30968 whole entry, looked up): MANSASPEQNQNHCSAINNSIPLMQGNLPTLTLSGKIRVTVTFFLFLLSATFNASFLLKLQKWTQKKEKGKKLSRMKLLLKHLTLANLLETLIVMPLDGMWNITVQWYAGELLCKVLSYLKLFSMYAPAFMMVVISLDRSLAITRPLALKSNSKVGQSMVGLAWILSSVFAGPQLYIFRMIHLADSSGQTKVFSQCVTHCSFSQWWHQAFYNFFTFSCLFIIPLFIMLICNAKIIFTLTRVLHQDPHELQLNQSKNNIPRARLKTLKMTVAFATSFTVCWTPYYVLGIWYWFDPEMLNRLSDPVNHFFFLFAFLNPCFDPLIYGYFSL
Sequence of KiSS-1 receptor (Homo sapiens) (Q969F8 whole entry, looked up): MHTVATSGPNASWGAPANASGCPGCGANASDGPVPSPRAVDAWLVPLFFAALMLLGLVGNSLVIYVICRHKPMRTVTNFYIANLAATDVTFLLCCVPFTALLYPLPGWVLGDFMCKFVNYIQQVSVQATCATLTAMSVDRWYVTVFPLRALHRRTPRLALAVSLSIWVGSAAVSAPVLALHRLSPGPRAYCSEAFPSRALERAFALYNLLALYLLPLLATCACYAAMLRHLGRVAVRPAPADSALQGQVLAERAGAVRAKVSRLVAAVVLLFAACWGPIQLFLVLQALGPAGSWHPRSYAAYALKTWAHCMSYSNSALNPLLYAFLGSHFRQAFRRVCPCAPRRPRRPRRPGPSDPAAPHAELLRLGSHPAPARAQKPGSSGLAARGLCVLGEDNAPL
Sequence of Beta-2 adrenergic receptor (Homo sapiens) (P07550 whole entry, looked up): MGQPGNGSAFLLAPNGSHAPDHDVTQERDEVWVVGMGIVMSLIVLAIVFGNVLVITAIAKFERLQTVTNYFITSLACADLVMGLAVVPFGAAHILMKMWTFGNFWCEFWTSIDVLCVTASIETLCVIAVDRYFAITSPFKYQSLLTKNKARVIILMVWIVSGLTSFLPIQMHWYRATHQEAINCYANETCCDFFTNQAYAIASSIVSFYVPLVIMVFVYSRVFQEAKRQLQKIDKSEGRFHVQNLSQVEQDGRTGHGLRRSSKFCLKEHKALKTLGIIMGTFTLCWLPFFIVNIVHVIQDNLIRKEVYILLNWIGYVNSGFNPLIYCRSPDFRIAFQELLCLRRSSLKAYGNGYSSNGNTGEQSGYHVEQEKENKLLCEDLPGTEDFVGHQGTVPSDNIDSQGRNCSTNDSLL
Sequence of Muscarinic acetylcholine receptor M1 (Homo sapiens) (P11229 whole entry, looked up): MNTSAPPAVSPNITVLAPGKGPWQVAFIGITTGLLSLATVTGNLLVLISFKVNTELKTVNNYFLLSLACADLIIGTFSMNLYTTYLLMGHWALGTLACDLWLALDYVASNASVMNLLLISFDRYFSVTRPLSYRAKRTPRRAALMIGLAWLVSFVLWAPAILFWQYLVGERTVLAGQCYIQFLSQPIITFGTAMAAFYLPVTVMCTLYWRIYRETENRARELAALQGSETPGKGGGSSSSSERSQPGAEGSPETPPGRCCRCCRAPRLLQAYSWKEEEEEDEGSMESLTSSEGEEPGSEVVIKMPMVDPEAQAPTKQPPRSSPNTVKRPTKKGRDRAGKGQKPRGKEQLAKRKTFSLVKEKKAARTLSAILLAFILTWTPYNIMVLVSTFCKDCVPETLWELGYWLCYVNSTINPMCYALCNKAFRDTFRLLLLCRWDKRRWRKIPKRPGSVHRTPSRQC

| Compound | Potency [1] | Potency [2] | Potency [3] | outcome [4] | outcome [5] | Potency [6] | Potency [7] | Potency [8] | Potency [9] | Potency [10] | Potency [11] | Potency [12] | Potency [13] | Potency [14] | Potency [15] | Potency [16] | Potency [17] | Potency [18] | Potency [19] | Potency [20] |
| --- | --- | --- | --- | --- | --- | --- | --- | --- | --- | --- | --- | --- | --- | --- | --- | --- | --- | --- | --- | --- |
| CC(C)C(O)C(C)(C)CO (stereo not given) | inactive | inactive | inactive | inactive | inactive | inactive | inactive | inactive | inactive | 3.75 µM (active) | inactive | inactive | inactive | 487 nM (active) | inactive | inactive | 56.2 µM (active) | inactive | inactive | inactive |
| CCC1(C)NC(=O)NC1=O (stereo not given) | inactive | inactive | inactive | inactive | inactive | inactive | inactive | inactive | inactive | inactive | inactive | inactive | inactive | inactive | inactive | inactive | inactive | inactive | inactive | inactive |
| CCN(CC)C(=O)N(CC)CC | inactive | inactive | inactive | inactive | inactive | inactive | inactive | inactive | inactive | inactive | inactive | inactive | inactive | inactive | inactive | inactive | inactive | inactive | inactive | inactive |
| O=C1CCCCO1 | inactive | inactive | inactive | inactive | inactive | inactive | inactive | inactive | inactive | inactive | inactive | inactive | inactive | inactive | inactive | inactive | inactive | inactive | inactive | inactive |
| CCCCN(CCCC)C(C(N)=O)c1ccc(OC)cc1 (stereo not given) | inactive | inactive | inactive | inactive | inactive | inactive | inactive | inactive | inactive | inactive | inactive | inactive | inactive | inactive | inactive | inactive | inactive | inactive | inactive | inactive |
| C=CC(C)(CCC=C(C)C)OC(=O)c1ccccc1 (stereo not given) | inactive | 24.3 µM (active) | inactive | inactive | inactive | inactive | inactive | inactive | inactive | inactive | inactive | inactive | inactive | inactive | inactive | inactive | inactive | inactive | inactive | inactive |
| CCCCCO | inactive | inactive | inactive | inactive | inactive | inactive | inactive | inactive | inactive | inactive | inactive | inactive | inactive | inactive | inactive | inactive | inactive | inactive | inactive | inactive |
